In PubChem BioAssay AID1159580 (chemical genetic matrix, 2015):
Several values for one entry are separate records, joined by “and”; a condition that tells them apart may be missing. Equal entries are not always repeated. Screen size: about 5,500 compounds; about 2,000 (36%) were called active. Inconclusive results (about 18%) are left out. No stated cut-off is given here; in the data, active means normalized growth mostly below about 0.91 (no sharp cut-off); inconclusive means no clear call, values can overlap the other calls; inactive means mostly above about 0.92. This is one part of the list.

Test: chemical genetic growth profiling, strain panel (AID 1159580);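 further: tested at 20 µM; growth read once vehicle control cultures reached saturation at 30 °C; 1 = growth at the plate median or of vehicle wells; lower values mean less growth of the strain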
Details: S. cerevisiae deletion strains, growth OD

Measured: normalized growth

Cc1cc(O)c(C)c(O)c1C(=O)O
inactive: locus YAL021C, strain ccr4, hits give low values 0.989 | locus YAL026C, strain drs2, hits give low values 0.979 | locus YAL030W, strain snc1, hits give low values 0.999 | locus YBL061C, strain skt5, hits give low values 0.989 | locus YBR009C, strain hhf1, hits give low values 0.97 | locus YBR021W, strain FUR4, hits give low values 0.986 | locus YBR023C, strain chs3, hits give low values 0.981 | locus YBR171W, strain sec66, hits give low values 0.99 | locus YBR229C, strain ROT2, hits give low values 0.993 | locus YBR231C, strain swc5, hits give low values 0.992 | locus YBR279W, strain paf1, hits give low values 0.984 | locus YCL011C, strain gbp2, hits give low values 0.991 | locus YCL016C, strain dcc1, hits give low values 0.99 | locus YCL029C, strain bik1, hits give low values 0.976 | locus YCL061C, strain MRC1, hits give low values 1.01 | locus YCL069W, strain vba3, hits give low values 0.995 | locus YCR088W, strain abp1, hits give low values 0.988 | locus YDL005C, strain med2, hits give low values 0.984 | locus YDL035C, strain GPR1, hits give low values 1.03 | locus YDL040C, strain nat1, hits give low values 0.99 | locus YDL074C, strain BRE1, hits give low values 1.06 | locus YDL101C, strain DUN1, hits give low values 0.986 | locus YDL134C, strain PPH21, hits give low values 0.978 | locus YDL185W, strain tfp1, hits give low values 0.964 | locus YDL192W, strain arf1, hits give low values 0.997 | locus YDR001C, strain nth1, hits give low values 0.981 | locus YDR069C, strain doa4, hits give low values 0.956 | locus YDR101C, strain arx1, hits give low values 1.04 | locus YDR137W, strain rgp1, hits give low values 0.899 | locus YDR159W, strain sac3, hits give low values 0.983 | locus YDR162C, strain NBP2, hits give low values 1.03 | locus YDR195W, strain ref2 0.977 | locus YDR297W, strain sur2, hits give low values 0.986 | locus YDR318W, strain mcm21, hits give low values 0.979 | locus YDR334W, strain swr1, hits give low values 0.975 | locus YDR335W, strain msn5, hits give low values 0.985 | locus YDR388W, hits give low values 1 | locus YDR392W, strain spt3, hits give low values 0.931 | locus YDR502C, strain sam2, hits give low values 0.98 | locus YEL003W, strain gim4, hits give low values 0.978 | locus YEL037C, strain rad23, hits give low values 0.976 | locus YEL061C, strain CIN8 (second series), hits give low values 0.979 | locus YEL061C, strain CIN8, hits give low values 1 | locus YER015W, strain faa2, hits give low values 0.987 | locus YER016W, strain bim1, hits give low values 0.991 | locus YER110C, hits give low values 0.984 | locus YER111C, strain swi4, hits give low values 0.985 | locus YER155C, strain BEM2 (second series), hits give low values 0.968 | locus YER155C, strain BEM2, hits give low values 0.988 | locus YER167W, strain BCK2, hits give low values 1.01 | locus YFR010W, strain ubp6, hits give low values 0.975 | locus YGL078C, strain dbp3, hits give low values 0.95 | locus YGL086W, strain mad1, hits give low values 0.997 | locus YGL167C, strain pmr1, hits give low values 0.974 | locus YGL173C, strain kem1, hits give low values 0.984 | locus YGL227W, strain vid30, hits give low values 0.995 | locus YGL240W, strain doc1, hits give low values 0.906 | locus YGL248W, strain PDE1, hits give low values 0.978 | locus YGL253W, strain hxk2, hits give low values 0.993 | locus YGR078C, strain PAC10, hits give low values 0.976 | locus YGR135W, strain pre9, hits give low values 0.925 | locus YGR252W, strain gcn5, hits give low values 0.926 | locus YHR013C, strain ard1, hits give low values 0.954 | locus YHR027C, strain rpn1, hits give low values 0.997 | locus YHR030C, strain SLT2, hits give low values 1.04 | locus YHR079C, strain IRE1 (second series), hits give low values 0.993 | locus YHR079C, strain IRE1, hits give low values 1.02 | locus YHR094C, strain hxt1, hits give low values 0.981 | locus YHR129C, strain ARP1, hits give low values 1.01 | locus YHR142W, strain chs7, hits give low values 1.02 | locus YHR200W, strain rpn10, hits give low values 0.96 | locus YIL066C, strain RNR3, hits give low values 1.01 | locus YIL073C, strain SPO22, hits give low values 0.806 | locus YIL125W, strain kgd1, hits give low values 1 | locus YIR030C, strain dcg1, hits give low values 0.989 | locus YJL092W, strain hpr5, hits give low values 1 | locus YJL095W, strain BCK1 (second series), hits give low values 1 | locus YJL095W, strain BCK1, hits give low values 0.988 and 1.05 | locus YJL115W, strain asf1, hits give low values 0.983 | locus YJL129C, strain trk1, hits give low values 0.995 | locus YJL134W, strain LCB3, hits give low values 1 | locus YJL154C, strain vps35, hits give low values 0.986 | locus YJL164C, strain tpk1, hits give low values 1.01 | locus YJL166W, strain qcr8, hits give low values 0.961 | locus YJL168C, strain set2, hits give low values 0.982 | locus YJL187C, strain SWE1 (second series), hits give low values 0.985 | locus YJL187C, strain SWE1, hits give low values 0.992
